According to PubChem BioAssay (Tox21):
Active and inactive are the calls of the source. Calls come from the whole dose curve; as a rule, active = well fitted curve in the direction sought with a large enough effect in the repeat runs; inconclusive = weak or mixed curves; inactive = flat fitted curve, though single readings scatter.

assay: qHTS assay to test for compound auto fluorescence at 535 nm (green) in HepG2 cells (AID 720675); conditions: green autofluorescence 485/535 nm, 1 h; series mostly up to 91.3 µM

| Compound | outcome |
| --- | --- |
| CCCCC(CC)COC(=O)C(C#N)=C(c1ccccc1)c1ccccc1 (centres undefined) | inactive |
| O=C(Oc1ccccc1)c1ccccc1 | inactive |
| CC1CCC(C(C)C)C(O)C1 (centres undefined) | inactive |
| CCCCCCCCCCCCOCCO | inactive |
| O=C(O)[C@H](O)[C@@H](O)[C@H](O)[C@H](O)CO | inactive |
| CCCSc1ccc2nc(NC(=O)OC)[nH]c2c1 | inactive |
| O=C(O)CCCC[C@@H]1SC[C@@H]2NC(=O)N[C@@H]21 | inactive |
| CCc1ccc(CCOc2ccc(CC3SC(=O)NC3=O)cc2)nc1 (centres undefined) | inactive |
| COc1ccc2cc([C@H](C)C(=O)O)ccc2c1 | inactive |
| COCCCOc1ccnc(CS(=O)c2nc3ccccc3[nH]2)c1C (centres undefined) | inactive |
| O=C(O)c1cc(C(=O)O)cc(S(=O)(=O)O)c1 | inactive |
| Cc1ccc2oc(=O)ccc2c1 | inactive |
| Cc1occc(=O)c1O | inactive |
| CCN(CC)c1ccc(C(=O)c2ccccc2C(=O)O)c(O)c1 | inactive |
| CC(c1cc2ccccc2s1)N(O)C(N)=O (centres undefined) | inactive |
| CC(C)c1ccc(S(=O)(=O)O)cc1 | inactive |
| O=C(O)c1ccccc1C(c1ccc(O)cc1)c1ccc(O)cc1 | inactive |
| OCc1cccnc1 | inactive |
| COS(C)(=O)=O | inactive |
| CCCCCC/C(C=O)=C\c1ccccc1 | inactive |

| Compound | outcome |
| --- | --- |
| CCCCCC1=CCCC1=O | inactive |
| CCCCCOC(C)=O | inactive |
| C#C[C@]1(O)CC[C@H]2[C@@H]3CCC4=CC(=O)CC[C@@H]4[C@H]3CC[C@@]21C | inactive |
| CCCCC(CC)COC(=O)CCCCC(=O)OCC(CC)CCCC (centres undefined) | inactive |
| COc1ccc(NC(C)=O)cc1N | inactive |
| OC[C@H]1O[C@@](CO)(O[C@H]2O[C@H](CO)[C@@H](O)[C@H](O)[C@H]2O)[C@@H](O)[C@@H]1O | inactive |
| Cc1cccnc1 | inactive |
| NNc1nncc2ccccc12 | inactive |
| CC1=CCC2CC1C2(C)C (centres undefined) | inactive |
| O=C(O)CCCCCCCCCCC(=O)O | inactive |
| CCN(CC)CCCC(C)Nc1ccnc2cc(Cl)ccc12 (centres undefined) | inactive |
| CC(=O)Nc1ccccc1 | inactive |
| CC(=O)CC(=O)Nc1ccccc1 | inactive |
| OCC(CO)(CBr)CBr | inactive |
| CCCCCCCCC/C=C/CC1CC(=O)OC1=O (centres undefined) | inactive |
| CC[C@H](C)C(=O)O[C@H]1C[C@@H](C)C=C2C=C[C@H](C)[C@H](CC[C@@H]3C[C@@H](O)CC(=O)O3)[C@H]21 | inactive |
| O=[N+]([O-])c1ccc(/C=C/c2ccc([N+](=O)[O-])cc2S(=O)(=O)O)c(S(=O)(=O)O)c1 | inactive |
| CC1=CC(=O)NS(=O)(=O)O1 | inactive |
| C=C(C)C(=O)Nc1ccc(Cl)c(Cl)c1 | inactive |

assay: qHTS assay to test for compound auto fluorescence at 460 nm (blue) in HEK293 cells (AID 720678); conditions: blue autofluorescence 405/460 nm; series mostly up to 91.3 µM
Outline: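 Blue-channel (Ex/Em 405/460 nm) intensity measured in HEK293 cultures after overnight compound exposure at 37C; signal expressed relative to triamterene. Cells plated 2,000 per well in 10% dialyzed FBS medium and allowed 4-5 hr to attach.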

| Compound | outcome |
| --- | --- |
| CCCCC(CC)COC(=O)C(C#N)=C(c1ccccc1)c1ccccc1 (centres undefined) | inactive |
| O=C(Oc1ccccc1)c1ccccc1 | inactive |
| COCCCOc1ccnc(CS(=O)c2nc3ccccc3[nH]2)c1C (centres undefined) | inactive |
| O=C(O)c1cc(C(=O)O)cc(S(=O)(=O)O)c1 | inactive |
| CCN(CC)c1ccc(C(=O)c2ccccc2C(=O)O)c(O)c1 | inactive |
| CC(c1cc2ccccc2s1)N(O)C(N)=O (centres undefined) | inactive |
| CC(C)c1ccc(S(=O)(=O)O)cc1 | inactive |
| OCc1cccnc1 | inactive |
| COS(C)(=O)=O | inactive |
| CCCCCC1=CCCC1=O | inactive |
| CCCCCOC(C)=O | inactive |
| C#C[C@]1(O)CC[C@H]2[C@@H]3CCC4=CC(=O)CC[C@@H]4[C@H]3CC[C@@]21C | inactive |
| CCCCC(CC)COC(=O)CCCCC(=O)OCC(CC)CCCC (centres undefined) | inactive |
| OC[C@H]1O[C@@](CO)(O[C@H]2O[C@H](CO)[C@@H](O)[C@H](O)[C@H]2O)[C@@H](O)[C@@H]1O | inactive |
| Cc1cccnc1 | inactive |
| CC1=CCC2CC1C2(C)C (centres undefined) | inactive |
| CC(=O)Nc1ccccc1 | inactive |
| OCC(CO)(CBr)CBr | inactive |
| CCCCCCCCC/C=C/CC1CC(=O)OC1=O (centres undefined) | inactive |
| O=[N+]([O-])c1ccc(/C=C/c2ccc([N+](=O)[O-])cc2S(=O)(=O)O)c(S(=O)(=O)O)c1 | inactive |
| CC1=CC(=O)NS(=O)(=O)O1 | inactive |

assay: qHTS assay to test for compound auto fluorescence at 590 nm (red) in HEK293 cells (AID 720679); conditions: red autofluorescence 540/590 nm; series mostly up to 91.3 µM
Outline: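 Red-channel autofluorescence (Ex/Em 540/590 nm; Rose Bengal sodium reference) was measured after overnight 37C, 5% CO2 exposure of attached HEK293 cells, 2,000 per well in medium with 10% dialyzed FBS.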

| Compound | outcome |
| --- | --- |
| CCCCC(CC)COC(=O)C(C#N)=C(c1ccccc1)c1ccccc1 (centres undefined) | inactive |
| O=C(Oc1ccccc1)c1ccccc1 | inactive |
| CC1CCC(C(C)C)C(O)C1 (centres undefined) | inactive |
| CCCCCCCCCCCCOCCO | inactive |
| O=C(O)[C@H](O)[C@@H](O)[C@H](O)[C@H](O)CO | inactive |
| CCCSc1ccc2nc(NC(=O)OC)[nH]c2c1 | inactive |
| O=C(O)CCCC[C@@H]1SC[C@@H]2NC(=O)N[C@@H]21 | inactive |
| CCc1ccc(CCOc2ccc(CC3SC(=O)NC3=O)cc2)nc1 (centres undefined) | inactive |
| COc1ccc2cc([C@H](C)C(=O)O)ccc2c1 | inactive |
| COCCCOc1ccnc(CS(=O)c2nc3ccccc3[nH]2)c1C (centres undefined) | inactive |
| O=C(O)c1cc(C(=O)O)cc(S(=O)(=O)O)c1 | inactive |
| Cc1ccc2oc(=O)ccc2c1 | inactive |
| Cc1occc(=O)c1O | inactive |
| CCN(CC)c1ccc(C(=O)c2ccccc2C(=O)O)c(O)c1 | inactive |
| CC(c1cc2ccccc2s1)N(O)C(N)=O (centres undefined) | inactive |
| CC(C)c1ccc(S(=O)(=O)O)cc1 | inactive |
| O=C(O)c1ccccc1C(c1ccc(O)cc1)c1ccc(O)cc1 | inactive |
| OCc1cccnc1 | inactive |
| COS(C)(=O)=O | inactive |
| CCCCCC/C(C=O)=C\c1ccccc1 | inactive |

| Compound | outcome |
| --- | --- |
| CCCCCC1=CCCC1=O | inactive |
| CCCCCOC(C)=O | inactive |
| C#C[C@]1(O)CC[C@H]2[C@@H]3CCC4=CC(=O)CC[C@@H]4[C@H]3CC[C@@]21C | inactive |
| CCCCC(CC)COC(=O)CCCCC(=O)OCC(CC)CCCC (centres undefined) | inactive |
| COc1ccc(NC(C)=O)cc1N | inactive |
| OC[C@H]1O[C@@](CO)(O[C@H]2O[C@H](CO)[C@@H](O)[C@H](O)[C@H]2O)[C@@H](O)[C@@H]1O | inactive |
| Cc1cccnc1 | inactive |
| NNc1nncc2ccccc12 | inactive |
| CC1=CCC2CC1C2(C)C (centres undefined) | inactive |
| O=C(O)CCCCCCCCCCC(=O)O | inactive |
| CCN(CC)CCCC(C)Nc1ccnc2cc(Cl)ccc12 (centres undefined) | inactive |
| CC(=O)Nc1ccccc1 | inactive |
| CC(=O)CC(=O)Nc1ccccc1 | inactive |
| OCC(CO)(CBr)CBr | inactive |
| CCCCCCCCC/C=C/CC1CC(=O)OC1=O (centres undefined) | inactive |
| CC[C@H](C)C(=O)O[C@H]1C[C@@H](C)C=C2C=C[C@H](C)[C@H](CC[C@@H]3C[C@@H](O)CC(=O)O3)[C@H]21 | inactive |
| O=[N+]([O-])c1ccc(/C=C/c2ccc([N+](=O)[O-])cc2S(=O)(=O)O)c(S(=O)(=O)O)c1 | inactive |
| CC1=CC(=O)NS(=O)(=O)O1 | inactive |
| C=C(C)C(=O)Nc1ccc(Cl)c(Cl)c1 | inactive |
